# Screening results (PubChem)
# gsp antag: qHTS for Antagonists of gsp, the Etiologic Mutation Responsible for Fibrous Dysplasia/McCune-Albright Syndrome: qHTS; gsp-mutant cells, cAMP HTRF, 30 min; Potency, µM (highest dose often 76.9 µM), for inactives: top-dose activity change, negative = inhibition, most hits filed as inhibitors; hit rate 0.4% among 340,000; AID 624288, 2012; calls by dose curve; cell line not stated here;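 note: intracellular cAMP measured with PDE inhibitor Ro 20-1724 present during compound exposure; % is set by controls: 0 for no effect and ±100 for the full control effect; nearly all actives have a fitted effect of over 65% in size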
#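 Measurement of cellular cAMP by homogeneous time-resolved fluorescence following a 30 min compound exposure at 37C. The PDE inhibitor […] was present throughout; the assay buffer was DPBS with 0.05% BSA and 0.005% Tween 20.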
# gsp ag: qHTS for Agonist of gsp, the Etiologic Mutation Responsible for Fibrous Dysplasia/McCune-Albright Syndrome: qHTS; Potency, µM (highest dose often 76.9 µM), for the others: at the highest dose activation (cAMP increase), hits mostly activators; hit rate 0.13% among 340,000; gsp mutant cells, cAMP HTRF, 30 min; active = well fitted activation curve with a large enough effect; inconclusive = small, poorly fitted or top-dose-only effect, or another doubt; inactive = no such curve, though single readings can be large or run the other way; cell line not stated here;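 note: phosphodiesterase inhibitor Ro 20-1724 added with compounds to block cAMP breakdown; nearly all actives have a fitted effect of over 60% in size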
#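 Cells in DMEM/10% FBS with G418 were pretreated with compounds in DMSO plus […] (300 uM stock) for 30 min at 37C. cAMP was measured by HTRF (cAMP-d2 plus anti-cAMP antibody-K) after 30 min at room temperature.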
# FUS yeast rescue: qHTS for Suppressors of FUS Proteinopathy: Primary screen using FUS-linked yeast assay; S. cerevisiae FUS-expressing, growth rescue, OD600, 24 h; Potency, µM (titrated, usually from 76.6 µM), most hits filed as activators; hit rate 0.24% among 390,000;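 note: plate controls were DMSO vehicle for no effect and reference control for full effect; nearly all actives have a fitted effect of over 55% in size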
#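 S. cerevisiae expressing FUS from galactose induction served as the toxicity model. Growth after 24hr at 30C, read as absorbance at 600 nm, indicates suppression of toxicity; compounds dosed at several concentrations.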
# Mito fusion act: qHTS Assay for Small Molecule Inhibitors of Mitochondrial Division or Activators of Mitochondrial Fusion; S. cerevisiae fusion-defective mutant growth rescue, CellTiterGlo 48 h; Potency, µM (highest dose often 46.1 µM), without a hit: at the top dose growth rescue (activation), actives largely listed as activators; hit rate 0.23% among 320,000; note: % of control where 0% means no effect; nearly all actives have a fitted effect of over 45% in size
#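 Growth-rescue viability read-out: after 48 h at the non-permissive 37C in glycerol/ethanol YPEG, yeast mitochondrial fusion mutants are measured by CellTiterGlo luminescence; compounds (23 nl pinned per well) restoring growth score as division inhibitors or fusion activators.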
# 12-LOX inh: Primary qHTS assay for inhibitors of human arachidonate 12S-lipoxygenase (ALOX12): Round 2; Polyunsaturated fatty acid lipoxygenase ALOX12 (Homo sapiens), P18054; purified 12hLO, xylenol orange hydroperoxide absorbance; Potency, µM (doses to about 108 µM), without a hit: top-dose activity change, negative = inhibition, most hits filed as inhibitors; hit rate 1.1% among 580,000; AID 1671190, 2021; note: % is set by controls: 0 for no effect and ±100 for the full control effect
# Target sequence (P18054 whole entry, looked up): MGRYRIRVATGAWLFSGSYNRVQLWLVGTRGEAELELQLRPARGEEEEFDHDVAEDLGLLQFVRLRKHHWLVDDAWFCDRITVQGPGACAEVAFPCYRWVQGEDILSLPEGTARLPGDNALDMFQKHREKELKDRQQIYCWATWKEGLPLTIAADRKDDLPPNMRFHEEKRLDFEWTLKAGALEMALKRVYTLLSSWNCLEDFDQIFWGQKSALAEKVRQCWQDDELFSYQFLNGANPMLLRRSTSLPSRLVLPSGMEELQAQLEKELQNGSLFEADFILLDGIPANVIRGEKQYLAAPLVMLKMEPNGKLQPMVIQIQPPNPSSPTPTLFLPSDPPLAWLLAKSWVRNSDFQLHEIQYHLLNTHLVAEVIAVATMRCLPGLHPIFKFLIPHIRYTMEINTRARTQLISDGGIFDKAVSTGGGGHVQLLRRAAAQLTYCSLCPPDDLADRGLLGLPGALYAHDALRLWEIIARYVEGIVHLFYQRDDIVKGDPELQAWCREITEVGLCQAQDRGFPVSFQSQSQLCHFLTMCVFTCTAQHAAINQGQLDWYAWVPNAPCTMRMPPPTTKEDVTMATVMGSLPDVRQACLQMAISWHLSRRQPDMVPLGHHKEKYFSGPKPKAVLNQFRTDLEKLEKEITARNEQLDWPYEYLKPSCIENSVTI
#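 Purified human 12hLO at 150 nM in 25 mM Hepes, 0.01% Triton X-100, pH 7.0, preincubated 15 min at room temperature with compound. Reaction started with 40 uM arachidonic acid, 30 min at room temperature. Hydroperoxide measured by Fe-xylenol orange, 573/405 nm absorbance ratio.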
# * marks the source's active call; other numbers are inactive results; i = inactive; ? = inconclusive; / = no result given; ! = a repeat was not active; [ ] = dose if it differs, or a comment. Sampled rows, rich in hits. Any-hit rate of the full collection: about 1.6%. Unless noted, calls come from the whole dose curve; as a rule, active = well fitted curve in the direction sought with a large enough effect; inconclusive = small, poorly fitted or top-dose-only effect, or another doubt; inactive = no such curve, though single readings can be large; an effect the other way counts as inactive or inconclusive. Potency is the fitted concentration of half-maximal effect.
SMILES,gsp antag,gsp ag,FUS yeast rescue,Mito fusion act,12-LOX inh
CCCC[N+](CCCC)(CCCC)CCCC,/,/,/,/,11µM*
CCN1C(=O)C2CC3(CCN(C(=O)CCc4nc5ccccc5[nH]4)CC3)CN2C1=O (configuration not stated),/,/,/,/,14%
CCN(CC)S(=O)(=O)c1cc(C(=O)Nc2c(C)cc(C)cc2Cl)ccc1C,/,/,/,/,23%
COc1cccc(-c2cncnc2Nc2ccccc2)c1,/,/,/,/,40µM*
CC(/C=C1\SC(=S)N(c2ccc(C(=O)O)cc2)C1=O)=C\c1ccccc1,-6%,3%,i,22%,35µM*
O=C(NC1CCN(Cc2cccc(C(F)(F)F)c2)CC1)C1CCC1,/,/,/,/,-2%
Cc1nn(C)c(C)c1NC(=O)CCl,-1%,-8%[15.4 µM],i,2%,14µM*
CCOc1ccc(NC(=O)C(C)O)c(N)c1 (configuration not stated),/,/,/,/,15%
CC(C)(C)c1nc(CC(=O)NCCCN2CCCC2)cs1,/,/,/,/,-1%
CCOCCCNc1nc(-c2ccc3[nH]c(=O)[nH]c3c2)cs1,/,/,/,/,-6%
Cc1ccc(S(=O)(=O)c2nnn3c2nc(N2CCC(C(N)=O)CC2)c2cc(Cl)ccc23)cc1C,/,/,25µM*,/,-29%
CC1=CC(=O)C(Sc2ccc(C)cc2)=CC1=O,/,27%,i,/,1.1µM*
COc1cc(CC(=O)Oc2ccccc2Br)cc(OC)c1OC,/,/,/,/,9%
O=C(O)CCCCCN1C(=O)C(O)=C(C(=O)/C=C/c2ccccc2)C1c1ccc2c(c1)OCO2 (configuration not stated),-17%,21%,35µM*,-9%,?
O=C(NCCN1CCC(n2c(=O)[nH]c3cc(Cl)ccc32)CC1)c1ccc(F)cc1,/,/,/,/,40µM*
CCOc1ccc2c(n1)CCN(C(=O)Cc1c[nH]c3ccccc13)C2,/,/,/,/,15%
C/C=C(/C(=C/C)c1ccc(O)cc1)c1ccc(O)cc1,1%,/,i,27%,50µM*!
O=C(CCC1CCCC1)NCCCCNC(=O)CCC1CCCC1,/,/,/,/,-4%
CN1C(=O)C2(OCC(COc3ccc(Cl)cc3)O2)c2ccccc21 (configuration not stated),35µM*,4%,i,0%,-14%
O=C1S/C(=C/c2ccc(N3CCOCC3)o2)C(=O)N1Cc1ccc(F)cc1,19%,1%,i,0%,10µM*
CCn1c(=NC(=O)CS(=O)(=O)c2ccc(C)cc2)sc2cccc(OC)c21,35µM*,5%,i,13%,-18%
O=C(COC(=O)c1cccnc1Nc1cccc(C(F)(F)F)c1)NCc1ccccc1Cl,/,/,/,/,-14%
O=C(c1cccc(F)c1)N1CCC2(CC1)NC(=O)N(Cc1ccc(F)cc1)C2=O,/,/,/,/,17%
COc1ccc(/C=N/n2c(-c3ccc(C)cc3)n[nH]c2=S)cc1OC,0%,19%,i,4%,10µM*
O=C1C(Cl)=C(Nc2ccccc2)C(=O)c2ccccc21,-5%,-40%,/,-1%,-1%
SMILES,gsp antag,gsp ag,FUS yeast rescue,Mito fusion act,12-LOX inh
S=C1SCN(Cc2ccccc2)CN1Cc1ccco1,/,-19%,i,/,35µM*
CCCCNc1c(-c2ccc(OC)c(SC(C)CC)c2)nc2cc(C)ccn12 (configuration not stated),40µM*,?,?,/,?
CS(=O)(=O)Nc1cccc(-c2cc(NCc3ccccc3)ncn2)c1,/,/,/,/,11µM*
N#C/C(=C(/O)C(Cl)(Cl)Cl)c1nc2ccccc2[nH]1,28µM*,-12%,i,-6%,0%
Cc1ccc(C)n1C1C(=O)N(Cc2ccc(C(C)C)cc2)c2c(F)cccc21 (configuration not stated),/,/,/,/,32µM*
N#Cc1c(N)n[nH]c1CCCNC(=O)c1ccc(-c2ccccc2)cc1,/,/,/,/,19%
Cc1c(C(=O)Nc2ccc3c(c2)OCCO3)sc2ncnc(N3CCCCC3C)c12 (configuration not stated),?,27%,i,11µM*,-1%
CCCSc1nc(N2CCOCC2)c2c(c1C#N)CCCC2,-20%,17%,i,9%,3%
CCOc1ccc(NC(=O)c2nn(C)c(=O)c3ccccc23)cc1S(=O)(=O)N1CCCC1,/,/,/,/,-17%
Cc1ccc(C)c(-c2cc(C(=O)O)c3cc(C)ccc3n2)c1,/,/,/,/,-6%
NNc1nc2sc3c(c2c(=O)[nH]1)CCc1ccccc1-3,-4%,1%,/,?,35µM*
O=C(Nc1cccc([N+](=O)[O-])c1)c1ccc([N+](=O)[O-])o1,/,-4%,i,/,-8%
CN1CCN(C(=O)c2cnn(-c3ccc(F)cc3F)c2C2CCN(C(=O)OC(C)(C)C)CC2)CC1,/,/,i,/,-3%
COc1ccc(SCC(=O)NC2CCC(O)CC2)cc1 (configuration not stated),/,/,/,/,1%
O=C(Nc1ncc([N+](=O)[O-])s1)c1ccc2c(c1)OCO2,-32%,-10%,i,27%,-20%
CNC(=O)c1ccc(NC(=O)CCc2ncc(-c3ccccc3F)o2)cc1,/,/,/,/,1%
Cn1c(=O)c2nc(SCC(=O)Nc3ccc(F)cc3)n(C)c2n(C)c1=O,/,/,/,/,9%
COc1ccc(CCNC(=O)Cn2c(=O)n(-c3cc(F)ccc3F)c(=O)c3sccc32)cc1OC,32µM*,-28%,i,-5%,-20%
Cc1ccc2nc(Nc3nc(CSc4ccc(Cl)cc4)cc(=O)[nH]3)nc(C)c2c1,/,/,/,/,-25%
Cc1cc(C(=O)O)ccc1NCc1ccncc1,-5%,-10%[15.4 µM],i,-3%,0%
O=c1c(-c2ccco2)nc2ccccc2n1C(c1ccccn1)c1nc2ccccc2[nH]1 (configuration not stated),/,/,i,/,?
COc1ccccc1NC(=O)Cn1nnc(-c2ccccc2NC(=O)c2cc3ccccc3oc2=O)n1,-13%,?,25µM*,0%,13%
O=C1S/C(=C\c2ccc(N3CCOCC3)o2)C(=O)N1Cc1ccc(F)cc1,0%,7%,i,-2%,/
O=C(NCCc1ccc(Cl)cc1)c1ccncc1,/,/,/,/,-24%
CCCCCOc1ccc(C(N)C(=O)OCC)cc1 (configuration not stated),/,/,/,/,20µM*
O=c1c2cc(F)ccc2sn1-c1ccccc1Cl,/,-44%,i,/,0.45µM*
